Screening results from PubChem.
GoLoco inh red: blocks human Gai1 binding to RGS12 GoLoco peptide, red readout | P63096 | Gai1:RGS12 GoLoco peptide FP, rhodamine, 10 min | Potency, µM (doses to about 61.6 µM), usual class: inhibitors | 0.44% of 230,000 active; active means well fitted inhibition curve with a large enough effect, not every such curve was filed as active; inactive means no such curve, though single readings can be large or run the other way; further: nearly all actives have a fitted effect of over 30% in size
TRb-SRC2 inh: TRbeta-SRC2 interaction inhibition. P10828. TRbeta-SRC2 peptide binding, fluorescence polarization; receptor liganded with 1 µM T3. Potency, µM (highest dose often 106 µM), usual class: inhibitors. 0.065% of 280,000 active. AID 1469; further: nearly all actives have a fitted effect of over 50% in size
Target sequence (P10828 whole entry, looked up): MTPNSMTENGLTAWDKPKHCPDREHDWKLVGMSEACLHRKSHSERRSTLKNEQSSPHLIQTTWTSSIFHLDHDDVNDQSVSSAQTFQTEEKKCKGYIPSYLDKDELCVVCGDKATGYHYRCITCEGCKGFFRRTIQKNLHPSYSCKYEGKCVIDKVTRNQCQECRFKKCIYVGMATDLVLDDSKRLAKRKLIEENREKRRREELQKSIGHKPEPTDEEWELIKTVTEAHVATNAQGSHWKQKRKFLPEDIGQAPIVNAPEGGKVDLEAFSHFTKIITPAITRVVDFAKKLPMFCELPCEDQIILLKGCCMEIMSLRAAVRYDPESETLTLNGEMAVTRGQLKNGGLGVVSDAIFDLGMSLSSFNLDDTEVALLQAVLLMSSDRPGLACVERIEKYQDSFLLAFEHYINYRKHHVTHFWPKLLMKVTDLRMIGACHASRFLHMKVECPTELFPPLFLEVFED
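Assay buffer: 20 mM Tris-HCl, 100 mM NaCl, 10% glycerol, 1 mM EDTA, 0.01% NP-40, 1 mM DTT, 1 uM T3, 5% DMSO; TRb LBD 0.6 uM, Texas Red SRC2 20 nM; FP after 5 hr.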
GCN5L2 inh: blocks human GCN5L2 histone acetyltransferase. 0.21% of 390,000 active. GCN5L2 HAT assay, ThioGlo1 CoA-SH fluorescence. Potency, µM (highest dose often 58.9 µM), hits mostly inhibitors. Q92830
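qHTS, 1536-well. 20nM enzyme, pH 7.5 HEPES/EDTA/Tween-20 buffer; 15 min compound preinc., RT. Start: 75uM H3(1-25), 70uM AcCoA, 50uM ThioGlo1. Read Ex340/Em540 at t=0 (autofluorescence flag) and t=20 min.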
VDR inh: blocks the human vitamin D receptor | P11473 | VDR-SRC2-3 peptide fluorescence polarization, 2 h | Potency, µM, hits mostly inhibitors | 0.93% of 400,000 active | AID 504847
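Signal is fluorescence polarization, reporting how far test compounds block the interaction of VDR with the SRC2-3 coregulator peptide after a 2 h room-temperature incubation.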
TR SRC2 fluor cs: alters Texas Red total fluorescence, flagging assay interference. TRb/SRC2 Texas Red total fluorescence interference. Potency, µM (highest dose often 106 µM). 0.29% of 280,000 active. AID 1479; active means well fitted curve in either direction with a large enough effect; inconclusive means small, poorly fitted or top-dose-only effect
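Human TRb ligand-binding domain at 0.6 uM with 20 nM Texas Red SRC2 peptide in Tris buffer containing 1 uM T3 and 5% DMSO, incubated with compound 5 h at ambient temperature. Total fluorescence (555/632 nm) calculated as parallel + 2 × perpendicular.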
Numbers stand for hits; - = inactive; ? = inconclusive; . = no result given; ! = a repeat was not active; [ ] = dose if it differs, or a comment. An excerpt weighted towards active compounds, which were near 1.2% of everything screened. Unless noted, the call rests on the fitted dose curve; in most records, active means well fitted curve in the direction sought with a large enough effect; inconclusive means small, poorly fitted or top-dose-only effect, or another doubt; inactive means no such curve, though single readings can be large; an effect the other way counts as inactive or inconclusive.

SMILES | GoLoco inh red | TRb-SRC2 inh | GCN5L2 inh | VDR inh | TR SRC2 fluor cs
Cl[Si](Cl)(Cl)c1ccccc1 | . | - | . | . | -
CC(=O)N1CC[n+]2c(-c3ccc(Cl)cc3Cl)csc21 | - | - | - | 40µM | -
COc1ccc(C2CC(=O)C3=C(C2)Nc2ccccc2N(C(=O)CCC(=O)O)C3c2ccc(F)cc2)cc1 (configuration not stated) | 5.62µM | - | ? | - | -
Cc1ccc(C)c(S(=O)(=O)Nc2ccc(O)c3ccccc23)c1 | . | . | - | ? | .
c1ccc(CNCc2ccco2)cc1 | . | . | - | - | .
Nc1ncnc2c1nc(Sc1ccc(Cl)cc1)n2[C@H]1OC2COP(=O)(O)O[C@@H]2C1O (some centres not stated) | . | . | - | - | .
CCCC(=O)Nc1cc(S(=O)(=O)N2CCOCC2)ccc1N1CCCCC1 | . | . | - | 89.1µM | .
Cc1ccc(CSc2nc3c(c(=O)[nH]2)C(c2cccc(F)c2F)CC(=O)N3)cc1 (configuration not stated) | . | ? | - | - | 8.9µM[quencher]
COc1ccccc1OCCn1c(CCNC(=O)C2CCCCC2)nc2ccccc21 | . | . | . | - | .
CCCCCCCCCC(=O)OC | . | - | . | . | -
O=C(O)C1Nc2c(O)cc(Cl)c([N+](=O)[O-])c2C2C=CCC12 (configuration not stated) | 10µM | ? | 3.16µM | - | 12.6µM[quencher]
CC(C)CNC(=O)c1ccc(C2SCC(=O)N2Cc2ccccc2)cc1 (configuration not stated) | - | - | - | 79.4µM | -
COC(=O)c1sc(=S)n(-c2ccccc2OC)c1N | - | - | - | - | -
Cc1cc(O)c(-c2ccnc3cc(-c4ccccc4)nn23)cc1Cl | . | - | - | - | 11.2µM[quencher]
COC(=O)CCCCCCCCCC[N+]1(C)CCCCC1 | 11.2µM | - | - | - | -
O=C(O)c1cc(N(Cc2ccccc2O)Cc2cc(O)ccc2O)ccc1O | - | - | ? | 50µM | -
CC[C@H](C)[C@H](NC(=O)[C@H](Cc1ccccc1)NC(=O)[C@H](CC(C)C)NC(=O)[C@H](CCSC)NC(=O)[C@H](CCC(=O)O)NC(=O)[C@H](CCC(=O)O)NC(=O)[C@H](CC(=O)O)NC(=O)[C@H](CO)NC(=O)[C@@H]1CCCN1C(=O)[C@H](CCCCN)NC(=O)[C@@H](N)[C@@H](C)O)C(=O)N[C@@H](Cc1ccc(O)cc1)C(=O)NCC(=O)N[C@@H](Cc1cnc[nH]1)C(=O)N[C@@H](Cc1ccc(O)cc1)C(=O)N[C@@H](CCCCN)C(=O)N[C@@H](CCC(N)=O)C(=O)N[C@@H](C)C(=O)N[C@H](C(=O)N[C@H](C(=O)NCC(=O)N[C@@H](CC(=O)O)C(=O)N[C@H](C(=O)N[C@@H](CC(N)=O)C(=O)N[C@H](C(=O)N[C@@H](CCC(=O)O)C(=O)N[C@@H](CCCNC(=N)N)C(=O)N1CCC[C@H]1C(=O)NCC(=O)N[C@@H](CCSC)C(=O)N[C@@H](CC(C)C)C(=O)N[C@@H](CC(=O)O)C(=O)N[C@@H](Cc1ccccc1)C(=O)N[C@H](C(=O)O)[C@@H](C)O)[C@@H](C)O)[C@@H](C)CC)C(C)C)[C@@H](C)O | . | - | - | - | -
CN(C)c1ccc(Cc2cc3c(O)ccc(O)c3cc(Cc3ccc(N(C)C)cc3)c2=O)cc1 | . | . | . | 44.7µM | .
CC1(C)CC(=O)C2=C(C1)NC(Nc1nc3ccccc3o1)=NC2c1cccc(F)c1 (configuration not stated) | . | . | . | - | .
N#Cc1c(NC(=O)c2ccc(Br)o2)n(-c2ccccc2)c2nc3ccccc3nc12 | - | ? | - | 8.9µM | -
O=C1/C(=C/c2ccc(N3CCOCC3)o2)SC(=Nc2ccccc2)N1CCc1c[nH]c2ccccc12 | - | - | - | 79µM | -
Cc1ccc(Cl)cc1NC(=O)CN1C(=O)C(C)(C)c2cc(S(=O)(=O)N3CCCCC3)ccc21 | . | - | - | - | 0.0045µM[quencher]
O=C(Cc1ccccc1)NO | - | - | - | - | -
CN(C)CCOC(=O)c1ccc(N)cc1 | -[14.2 µM] | . | . | . | .
CCCCNC(=O)c1ccc2nc(-c3ccco3)c(-c3ccco3)nc2c1 | - | - | - | 79µM | -
SMILES | GoLoco inh red | TRb-SRC2 inh | GCN5L2 inh | VDR inh | TR SRC2 fluor cs
O=S(=O)(Nc1ccc(-c2ccc(N3CCCCCC3)nn2)cc1)c1ccc(C(F)(F)F)cc1 | . | - | - | - | -
O=c1[nH]c(/C=C\c2cccc(F)c2)nc(O)c1[N+](=O)[O-] | . | . | - | 40µM | .
CN1C(=O)/C(=C/c2ccc(-c3ccccc3[N+](=O)[O-])o2)SC1=Nc1ccc(Cl)c(C(=O)O)c1 | 14.1µM | - | - | ? | -
COC(=O)CSc1nc(SC)nc2c1sc1nc(-c3ccco3)c3c(c12)CC(C)(C)OC3 | . | . | . | - | .
COc1ccc(Cn2nnnc2C(c2ccccc2)N2CCN(c3ccccc3)CC2)cc1 (configuration not stated) | . | . | . | - | .
CCN(CC)C(=O)c1ccc(Oc2ccc([N+](=O)[O-])cc2Cl)cc1 | - | - | - | - | -
O=C(N[C@@]1(C(=O)O)C[C@@H]1c1ccccc1)c1ccccc1 | -[14.2 µM] | . | . | . | .
CCS(=O)(=O)Nc1ccc(-c2cc(-c3ccccc3)c3cc(C)ccc3n2)cc1 | - | - | - | - | 0.14µM[quencher]
O=C(O)c1ccc(N2C(=O)/C(=C/c3ccc(-c4ccc([N+](=O)[O-])cc4)o3)C=C2c2ccccc2)cc1 | - | - | - | ? | 35µM[fluorescent]
CCn1c(C)[n+](CCOCC[n+]2c(C)n(CC)c3cc(Cl)c(Cl)cc32)c2cc(Cl)c(Cl)cc21 | 7.94µM | - | - | - | -
O=c1c(O)cc(C2Oc3cc(O)cc(O)c3CC2O)cc2c(C3Oc4cc(O)cc(O)c4CC3O)cc(O)c(O)c12 (configuration not stated) | - | - | 12.6µM | 3.55µM | 28.2µM[quencher]
CCOc1cccc2oc(-c3ccccc3Cl)cc(=O)c12 | - | - | - | - | -
Nn1c(SCC(=O)Nc2cccnc2Cl)nnc1-c1ccccc1 | . | . | ? | 79.4µM | .
CC1(C)[C@@H](CC(=O)O)CCC[C@@H]1CC(=O)O | -[14.2 µM] | . | . | . | .
CC(=O)N1CCN(C2=NC(=O)/C(=C/c3ccc(OS(=O)(=O)c4ccccc4)cc3)S2)CC1 | . | . | - | 50.1µM | .
COc1cc2ccc(=O)oc2cc1O | 28µM! | - | 32µM! | - | -
O=C1N=C(N2CCOCC2)S/C1=C\c1ccccc1OS(=O)(=O)c1ccccc1 | - | - | - | - | -
COc1ccc(NC(=O)c2nc(S(=O)(=O)Cc3cccc(C)c3)ncc2Cl)c(OC)c1 | . | . | - | - | .
Cc1cccc(NC(=O)CN2C(=O)c3cccc4cccc2c34)c1C | . | - | - | - | -
CN(C)c1ccc(NC(=O)CSCc2nc3c(nnn3Cc3ccc(F)cc3)c(=O)[nH]2)cc1 | 3.55µM | - | ? | - | -
COc1ccc(-c2nc(S(=O)(=O)c3ccc(C)cc3)c(N3CCCCC3)o2)cc1 | . | - | - | 89µM | -
[Cu].[NH-][C@H](CC(=O)O)C(=O)O.[NH-][C@H](CC(=O)O)C(=O)O | -[14.2 µM] | . | . | . | .
OC(COCC1COc2ccccc2O1)CN1CCN(c2ccccc2)CC1 (configuration not stated) | - | - | - | - | -
CCC1CC=CC2C1C(=O)N(Cc1ccccc1)C2c1cccc([N+](=O)[O-])c1 (configuration not stated) | . | - | . | ? | -
COc1ccc2sc(SCCCS(=O)(=O)O)[n+](CCCS(=O)(=O)[O-])c2c1 | - | - | - | ? | -
SMILES | GoLoco inh red | TRb-SRC2 inh | GCN5L2 inh | VDR inh | TR SRC2 fluor cs
CCOC(=O)C1=C(C)N=c2s/c(=C/c3ccc(OCC(=O)O)cc3)c(=O)n2C1c1ccc(F)cc1 (configuration not stated) | . | . | - | 70.8µM | .
CCc1ccc2nc(N(CCN(C)C)C(=O)c3ccc4ncsc4c3)sc2c1 | . | . | - | 71µM | .
COCCCNC(=O)C(C)N1c2cccc3cccc(c23)S1(=O)=O (configuration not stated) | . | . | - | 70.8µM | .
O=S(=O)(Nc1cccc2ccccc12)c1cccc2ccccc12 | . | . | . | - | .
CCn1c(/C=C/N(C(C)=O)c2ccccc2)[n+](CCCS(=O)(=O)[O-])c2cc(Cl)c(Cl)cc21 | - | - | - | - | -
Cn1c(CO)nc2cc(N)ccc21 | . | - | - | - | -
CO[C@@H]1COC(=O)[C@@H](CCSC)NC(=O)C/C=C\[C@@H](C)COC(=O)[C@H](C)NC(=O)C/C=C\[C@H]1C | . | -[11.2 µM] | . | . | -[11.2 µM]
